Bioassay records from PubChem BioAssay.
This is a sample that favours compounds with a hit; in the whole collection about 3.7% have one here.
NALP3 yeast inh = NALP3 inflammasome inhibitors in reconstituted yeast, primary screen, luminescence, uHTS; Yeast reconstituted NLRP3/ASC/caspase-1, beta-gal luminescence, 24 h; inhibition, % at 10 µM; 330,000 tested, 0.39% active;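 active = inhibition of 50% or more; inactive = inhibition below 50%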;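 note: plate controls were induced DMSO wells for no effect and uninduced yeast grown without galactose for full effect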
tim10-1 inh = growth inhibitors of tim10-1 mutant yeast, primary screen, luminescence, uHTS; inhibition, % at 20 µM; 330,000 tested, 2.2% active; S. cerevisiae tim10-1 ts strain growth, BacTiter-Glo, 24 h;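 active = inhibition of at least 40%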;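 note: mutant grown at 25 °C; 0% = DMSO wells with yeast and 100% = wells holding no yeast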
tim23-1 inh = growth inhibitors of tim23-1 mutant yeast, primary screen, luminescence, uHTS. AID 463212, 2010. inhibition, % at 20 µM. 330,000 tested, 1.3% active. S. cerevisiae tim23-1 growth, BacTiter-Glo luminescence, 24 h;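 active = growth inhibition of the mutant yeast at or above 50%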;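 note: temperature-sensitive mutant grown at 25 °C; plate controls were DMSO-treated mutant yeast for no effect and medium wells lacking yeast for full effect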
TIM10 inh = growth inhibitors of isogenic TIM10 control yeast, primary screen, counter-screen for tim10-1 yeast inhibitor project, luminescence, uHTS; AID 463195, 2010; S. cerevisiae TIM10 strain growth, BacTiter-Glo luminescence, 24 h; inhibition, % at 10 µM; 330,000 tested, 1.4% active;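 active = inhibition of 40% or more at the single tested concentration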;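 note: wild-type TIM10 isogenic control strain grown at permissive 25 °C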
PfHsp90 set2 = growth inhibition of PfHsp90-expressing yeast, primary screen, antimalarial PfHsp90 inhibitor project, S. cerevisiae, BacTiter-Glo luminescence, single point, set 2; BacTiter-Glo ATP, 48 h; yeast lacking PDR1 and PDR3 efflux regulators; inhibition, % at 9.4 µM; 310,000 tested, 0.32% active;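 active = every replicate shows inhibition above about 80%, whatever the replicate mean, limit read from the data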;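 note: 0% = DMSO neutral controls and 100% = 20 µM radicicol positive controls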
tim10-1 conf = growth inhibitors of tim10-1 mutant yeast, confirmation, single concentration, luminescence, S. cerevisiae; AID 463213, 2010; S. cerevisiae tim10-1 ts strain growth, BacTiter-Glo, 24 h; inhibition, % at 20 µM; shares compounds with tim10-1 inh; 7,400 tested, 56% active;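 active = inhibition of yeast growth at or above a set limit in either of two repeat tests at 20 µM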;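 note: tim10-1 mutant grown at permissive 25 °C to find synthetic lethal compounds; 0% = DMSO yeast wells and 100% = medium wells without yeast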
TIM10 conf = growth inhibitors of wild-type TIM10 yeast, confirmation, counter-screen for tim10-1 synthetic lethality project, single concentration, luminescence, S. cerevisiae | AID 463215, 2010 | inhibition, % at 10 µM | 4,600 tested, 63% active | shares compounds with TIM10 inh | S. cerevisiae tim10 strain growth, BacTiter-Glo luminescence, 24 h;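 active = inhibition of yeast growth at or above a set limit in either of two replicates at 10 µM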;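 note: this counterscreen used the strain with wild-type TIM10; 0% = yeast with DMSO and 100% = medium wells lacking yeast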
tim23-1 conf = tim23-1 mutant yeast growth inhibitors, confirmation, luminescence, single concentration; shares compounds with tim23-1 inh; S. cerevisiae tim23-1 growth, BacTiter-Glo luminescence, 24 h; inhibition, % at 20 µM; 4,400 tested, 83% active; AID 463218, 2010;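 active = inhibition above about 39% in either of two replicate wells at 20 µM, limit read from the data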;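 note: temperature-sensitive tim23-1 mutant grown at 25 °C; 0% = DMSO wells with yeast and 100% = medium wells without yeast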
* marks the source's active call; other numbers are inactive results; x = no result shown.

SMILES	NALP3 yeast inh	tim10-1 inh	tim23-1 inh	TIM10 inh	PfHsp90 set2	tim10-1 conf	TIM10 conf	tim23-1 conf
CC(C)COc1ccc(C(=O)OCCN2CCCCC2)cc1	12	-3	-9	-1	-10	x	x	x
CCC(CC)C(=O)c1c[nH]c(C(=O)NCc2ccccn2)c1	2	9	15	-3	1	x	x	x
O=C1/C(=C/c2ccncc2)SC(=S)N1N1CCOCC1	30	56*	69*	58*	-1	50*	55*	48*
COc1cc(C=O)c(Br)cc1OC1CCCC1	-80	48*	56*	45*	-1	33*	34*	53*
CCOC(=O)C1=C(Cc2ccc(F)cc2)C(=O)c2ccccc2C1=O	4	57*	66*	64*	-70	68*	57*	71*
CCCCOC(=O)Sc1nc2ccccc2o1	22	49*	74*	64*	-45	49*	43*	44*
COc1ccc(N=Nc2ccc3ccccc3c2)c(O)c1	38	15	6	10	-13	x	x	x
Nc1nnc(SCCCC(=O)c2ccc(F)cc2)s1	13	9	7	4	-13	x	x	x
N/C(=N\OC(=O)CCc1ccccc1)c1ccccc1Cl	6	64*	56*	47*	-7	60*	42*	48*
CCC1([N+](=O)[O-])COC(C=Cc2ccccc2)OC1 (centres undefined)	x	x	x	x	4	x	x	x
CCOC(=O)/C=C1/SCC(=O)N1CCOc1cccc(Br)c1	x	x	x	x	-39	x	x	x
COc1cc(C#N)c(NC(=O)CN2CCC(C(N)=O)CC2)cc1OC	1	0	4	-5	-1	x	x	x
Cc1c(Cl)cccc1NC(=S)NCc1cccs1	14	37	26	36	8	x	x	x
Cc1ccc(C(=O)OCC(=O)N(C)c2ccccc2)c(C)c1	13	57*	52*	18	-17	50*	x	46*
CCCCNC(=S)N(C)/N=C/c1sc(N2CCCCC2)nc1-c1cccs1	2	28	16	18	x	x	x	x
Cc1ccc(N(CC(=O)NC2CCCCC2)S(=O)(=O)c2cccs2)cc1	-13	30	11	16	-9	x	x	x
Cc1onc(-c2ccccc2)c1-c1nc2cc(Cl)ccc2c(=O)o1	10	43*	68*	19	7	18	x	53*
CC(NC(=O)c1ccco1)C(=O)OCC(=O)N1CCCCCC1 (centres undefined)	14	-1	-8	-3	x	x	x	x
O=C(NCC(c1ccco1)N1CCCC1)c1ccc(Cl)c(S(=O)(=O)N2CCc3ccccc32)c1 (centres undefined)	9	7	20	8	x	x	x	x
N#C/C(=C\c1ccccc1[N+](=O)[O-])C(=O)NC1CCCCC1	22	75*	76*	72*	-19	84*	83*	73*
Fc1ccccc1/C=N/n1c(C2CCCCC2)n[nH]c1=S	15	43*	65*	48*	-16	35*	51*	61*
CCOC(=O)c1cnc2c(C)cc(C)cc2c1NCCCN1CCOCC1	9	0	4	-1	3	x	x	x
COc1ccc(CN2c3c(Br)cccc3C(=O)CS2(=O)=O)cc1	x	42*	72*	14	-20	41*	x	60*
O=C(C[n+]1cn(C(F)F)c2ccccc21)c1ccc(Br)cc1	-11	64*	55*	72*	-5	65*	65*	27
